Where a name gives a salt, the structure may show the parent alone.
Legend:
[1] = system: Staphylococcus aureus MW2 delta-mecA (mecA-); test: normalized GFP fluorescence (growth of mecA- strain) (fraction of control range); higher = more growth of mecA- strain; settings: compound concentration: 150 uM; cefoxitin: subinhibitory; fluorescent label: GFP
Summary of the method: (§1)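 Pre-induced S. aureus MW2 cells carrying the gene (DsRed) and deletion cells lacking it (GFP) were combined 1:1 in LB containing a subinhibitory antibiotic dose set each day, then dispensed at 5 µL/well onto 150 μM compound (1.5% DMSO) in 1536-well plates as a single replicate. After 20 h at 37 °C and 90% humidity without shaking, DsRed (540/590) and GFP (485/520) were read. Each channel was scaled per plate between the medians of the single-strain controls, and plates with high untreated ratios and rows with DsRed/GFP >10 were excluded.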

[2] = system: Staphylococcus aureus MW2 (mecA+); test: normalized DsRed fluorescence (growth of mecA+ strain) (fraction of control range); higher = more growth of mecA+ strain; settings: compound concentration: 150 uM; cefoxitin: subinhibitory; fluorescent label: DsRed
Summary of the method: as §1

Row | SMILES | normalized GFP fluorescence [1] | normalized DsRed fluorescence [2]
1 | O=C1c2c(O)ccc(O)c2C(=O)c2c(NCCNCCO)ccc(NCCNCCO)c21 | 0.184 | 1.12
2 | CC(C)(C)c1ccc(C(O)CCCN2CCC(C(O)(c3ccccc3)c3ccccc3)CC2)cc1 (centres undefined) | 0.00757 | 0.056
3 | Nc1nc(Cl)nc2c1ncn2[C@H]1C[C@H](O)[C@@H](CO)O1 [Cladribine] | 0.546 | 0.824
4 | COc1cc(C(=O)NS(=O)(=O)c2ccccc2C)ccc1Cc1cn(C)c2ccc(NC(=O)OC3CCCC3)cc12 [Zafirlukast (Accolate)] | -0.00168 | 0.0292
5 | OC[C@H]1O[C@@H](n2cnc3c2N=CNC[C@H]3O)C[C@@H]1O [Pentostatin] | 0.461 | 0.689
6 | CN1CCN(c2c(F)cc3c(=O)c(C(=O)O)cn(CCF)c3c2F)CC1 [Fleroxacin (Quinodis)] | 0.0169 | 0.075
7 | COc1ccc2cccc(CCNC(C)=O)c2c1 [Agomelatine] | 0.243 | 0.62
8 | NC[C@H]1CC[C@H](C(=O)O)CC1 | 0.867 | 0.725
9 | Clc1ccccc1CN1CCc2sccc2C1 | 0.281 | 0.684
10 | CC(COc1ccccc1)NC(C)C(O)c1ccc(O)cc1 (centres undefined) | 0.474 | 0.631
11 | CC(C)(C#N)c1cc(Cn2cncn2)cc(C(C)(C)C#N)c1 | 0.351 | 0.796
12 | N#Cc1c(N(CC(=O)O)CC(=O)O)sc(C(=O)O)c1CC(=O)O [Strontium ranelate (Protelos)] | 0.212 | 0.694
13 | COc1cc(NS(=O)(=O)c2ccc(N)cc2)nc(OC)n1 | 0.338 | 1.32
14 | OCCN1CCN(CCCN2c3ccccc3Sc3ccc(C(F)(F)F)cc32)CC1 | 0.0603 | 1.68
15 | CCOC(=O)[C@H](CCc1ccccc1)N[C@@H](C)C(=O)N1Cc2cc(OC)c(OC)cc2C[C@H]1C(=O)O [Moexipril HCl] | 0.373 | 0.48
16 | COc1ccc(OC)c(C(O)CNC(=O)CN)c1 (centres undefined) | 0.301 | 0.764
17 | CC(C(=O)O)c1cccc(C(=O)c2ccccc2)c1 (centres undefined) | 0.247 | 0.413
18 | COc1cc(NC(C)CCCN)c2ncccc2c1 (centres undefined) | -0.00346 | 0.672
19 | C[N+](C)(C)C[C@H](O)CC(=O)[O-] [L-carnitine (Levocarnitine)] | 0.171 | 0.836
20 | CC1=C(/C=C/C(C)=C/C=C/C(C)=C/C(=O)O)C(C)(C)CCC1 | -0.00103 | 0.642
21 | C[C@](N)(Cc1ccc(O)c(O)c1)C(=O)O | 0.258 | 0.703
22 | COc1cc(OC)c(C(=O)CCCN2CCCC2)c(OC)c1 [Buflomedil HCl] | 0.4 | 0.499
23 | Cc1nnc(C(C)C)n1C1C[C@H]2CC[C@@H](C1)N2CC[C@H](NC(=O)C1CCC(F)(F)CC1)c1ccccc1 (stereo in doubt) [Maraviroc] | 0.747 | 0.67
24 | COc1cc2ncnc(Nc3ccc(F)c(Cl)c3)c2cc1NC(=O)/C=C/CN1CCCCC1 | 0.102 | 0.557
25 | NS(=O)(=O)c1cc2c(cc1C(F)(F)F)NCNS2(=O)=O | 0.22 | 0.753
26 | CCOC(=O)C1=C[C@@H](OC(CC)CC)[C@H](NC(C)=O)[C@@H](N)C1 | 0.257 | 0.588

Row | SMILES | normalized GFP fluorescence [1] | normalized DsRed fluorescence [2]
27 | Cc1cc(C#N)cc(C)c1Oc1nc(Nc2ccc(C#N)cc2)nc(N)c1Br [Etravirine (TMC125)] | 0.423 | 0.589
28 | CCN(CCCCOC(=O)c1ccc(OC)c(OC)c1)C(C)Cc1ccc(OC)cc1 (centres undefined) | 0.41 | 0.559
29 | Cc1ccc(/C(=C\CN2CCCC2)c2ccccn2)cc1 | 0.244 | 0.576
30 | CC(C)COCC(CN(Cc1ccccc1)c1ccccc1)N1CCCC1 (centres undefined) | 0.00856 | 0.96
31 | CC(=O)O[C@]1(C(C)=O)CC[C@H]2[C@@H]3C[C@H](C)C4=CC(=O)CC[C@]4(C)[C@H]3CC[C@@]21C | 0.145 | 0.759
32 | CCCCC(=O)N(Cc1ccc(-c2ccccc2-c2nnn[nH]2)cc1)[C@H](C(=O)O)C(C)C | 0.105 | 0.898
33 | C#C[C@]1(O)CC[C@H]2[C@@H]3CCc4cc(O)ccc4[C@H]3CC[C@@]21C [Ethinyl Estradiol] | 0.246 | 0.449
34 | CCN1CCCC1CNC(=O)c1cc(S(N)(=O)=O)ccc1OC (centres undefined) | 0.362 | 0.764
35 | CCC1=C[C@@H]2CN(C1)Cc1c([nH]c3ccccc13)[C@@](C(=O)OC)(c1cc3c(cc1OC)N(C)[C@H]1[C@@](O)(C(=O)OC)[C@H](OC(C)=O)[C@]4(CC)C=CCN5CC[C@]31[C@@H]54)C2 [Vinorelbine (Navelbine)] | 0.108 | 0.921
36 | O=C(O)C[C@H](O)C[C@H](O)/C=C/c1c(C2CC2)nc2ccccc2c1-c1ccc(F)cc1 [Pitavastatin calcium (Livalo)] | -0.0148 | 0.559
37 | CC(=O)Oc1cc2c(s1)CCN(C(C(=O)C1CC1)c1ccccc1F)C2 (centres undefined) [Prasugrel (Effient)] | 0.226 | 0.841
38 | Cc1nc(Nc2ncc(C(=O)Nc3c(C)cccc3Cl)s2)cc(N2CCN(CCO)CC2)n1 | 0.0741 | 0.816
39 | CC(C)C[C@H](NC(=O)[C@H](CCc1ccccc1)NC(=O)CN1CCOCC1)C(=O)N[C@@H](Cc1ccccc1)C(=O)N[C@@H](CC(C)C)C(=O)[C@@]1(C)CO1 [Carfilzomib (PR-171)] | 0.271 | 1.11
40 | CNC(=C[N+](=O)[O-])NCCSCc1csc(CN(C)C)n1 | 0.575 | 0.785
41 | N=C(N)N1CCc2ccccc2C1 | 0.353 | 0.808
42 | NC(=O)N1c2ccccc2CC(=O)c2ccccc21 | 0.596 | 0.408
43 | CN1CCc2cccc3c2[C@H]1Cc1ccc(O)c(O)c1-3 | 0.463 | 0.543
44 | C[C@@H]1C/C=C/C=C/C=C/C=C/[C@H](O[C@@H]2O[C@H](C)[C@@H](O)[C@H](N)[C@@H]2O)C[C@@H]2O[C@](O)(C[C@@H](O)C[C@H]3O[C@@H]3/C=C/C(=O)O1)C[C@H](O)[C@H]2C(=O)O | 0.448 | 0.753
45 | C#C[C@]1(OC(C)=O)CC[C@H]2[C@@H]3CCC4=CC(=NO)CC[C@@H]4[C@H]3CC[C@@]21CC (mixture of isomers) | 0.0291 | 0.642
46 | CC1(C)O[C@@H]2C[C@H]3[C@@H]4C[C@H](F)C5=CC(=O)C=C[C@]5(C)[C@@]4(F)[C@@H](O)C[C@]3(C)[C@]2(C(=O)CO)O1 | 0.372 | 0.706
47 | CN1CCN(CC/C=C2/c3ccccc3Sc3ccc(S(=O)(=O)N(C)C)cc32)CC1 | 0.0289 | 1.9
48 | O=C1NCC2(CCN(CCc3ccccc3)CC2)O1 | 0.307 | 0.724
49 | N[C@@H](Cc1c[nH]c2ccccc12)C(=O)O | 0.368 | 0.604
50 | CC(C)Cn1cnc2c(N)nc3ccccc3c21 | 0.18 | 1.09
51 | Cc1cnc(NC(=O)C2=C(O)c3ccccc3S(=O)(=O)N2C)s1 | 0.204 | 0.469
52 | N[C@@H](Cc1ccc(O)c(O)c1)C(=O)O | 0.506 | 0.611

Row | SMILES | normalized GFP fluorescence [1] | normalized DsRed fluorescence [2]
53 | Clc1ccc(C(Cn2ccnc2)OCc2c(Cl)cccc2Cl)c(Cl)c1 (centres undefined) [Isoconazole nitrate (Travogen)] | -0.00251 | 0.00958
54 | CC(=O)O[C@]1(C(C)=O)CC[C@H]2[C@@H]3C=C(Cl)C4=CC(=O)[C@@H]5C[C@@H]5[C@]4(C)[C@H]3CC[C@@]21C | 0.239 | 0.593
55 | Nc1nc(F)nc2c1ncn2[C@@H]1O[C@H](COP(=O)(O)O)[C@@H](O)[C@@H]1O | 0.362 | 0.656
56 | C=C1[C@H](CO)[C@@H](O)C[C@@H]1n1cnc2c(=O)[nH]c(N)nc21 [Entecavir hydrate] | 0.319 | 0.447
57 | O=C(Nc1cccc2c(=O)cc(-c3nnn[nH]3)oc12)c1ccc(OCCCCc2ccccc2)cc1 [Pranlukast] | 0.0957 | 0.714
58 | Nc1ccc(C(=O)O)cc1 | 0.617 | 0.958
59 | Nc1ccc(S(=O)(=O)Nc2nccs2)cc1 | 0.273 | 1.4
60 | O=C(c1ccc(F)cc1)C1CCN(CCn2c(=O)[nH]c3ccccc3c2=O)CC1 | 0.217 | 0.83
61 | C#Cc1cccc(Nc2ncnc3cc4c(cc23)OCCOCCOCCO4)c1 [Icotinib] | 0.488 | 0.429
62 | CN1C(=O)OC(C)(C)C1=O | 0.0459 | 1.31
63 | CCOC(=O)[N-]c1c[n+](N2CCOCC2)no1 | 0.369 | 0.863
64 | Nc1ncn([C@@H]2O[C@H](CO)[C@@H](O)[C@H]2O)c(=O)n1 | 0.292 | 0.51
65 | Cc1ccc([C@@H]2O[C@H](CO)[C@@H](O)[C@H](O)[C@H]2O)cc1Cc1ccc(-c2ccc(F)cc2)s1 [Canagliflozin] | -0.0143 | 0.755
66 | CCCCCC(=O)O[C@]1(C(C)=O)CC[C@H]2[C@@H]3CCC4=CC(=O)CC[C@]4(C)[C@H]3CC[C@@]21C | 0.34 | 0.39
67 | COc1cc2nccc(Oc3ccc(NC(=O)NC4CC4)c(Cl)c3)c2cc1C(N)=O [E7080 (Lenvatinib)] | 0.528 | 0.638
68 | CN1CCOC(c2ccccc2)c2ccccc2C1 (centres undefined) | 0.242 | 0.81
69 | CN(C)C(=O)COC(=O)Cc1ccc(OC(=O)c2ccc(NC(=N)N)cc2)cc1 [Camostat Mesilate (FOY-305)] | 0.0607 | 0.818
70 | CCC1NC(=O)c2cc(S(N)(=O)=O)c(Cl)cc2N1 (centres undefined) | 0.601 | 0.513
71 | CN1CCN2c3ccccc3Cc3ccccc3C2C1 (centres undefined) | 0.0802 | 1.52
72 | CN(C)c1nc(N(C)C)nc(N(C)C)n1 | 0.159 | 0.887
73 | C[C@]12CCC(=O)C=C1[C@@H]1C[C@@H]1[C@H]1[C@@H]3[C@@H]4C[C@@H]4[C@@]4(CCC(=O)O4)[C@@]3(C)CC[C@@H]12 | 0.162 | 0.65
74 | CN1CCN(C2=Nc3cc(Cl)ccc3Nc3ccccc32)CC1 [Clozapine (Clozaril)] | 0.0909 | 1.01
75 | CCc1nc(N)nc(N)c1-c1ccc(Cl)cc1 | 0.211 | 0.879
76 | Cc1ncc(C[n+]2csc(CCO)c2C)c(N)n1 | 0.111 | 1.23
77 | CC(C)NCC(O)COc1ccc(CC(N)=O)cc1 (centres undefined) | 0.323 | 0.749
